Results filed as inconclusive are left out. The source made the active and inactive calls. The call rests on the fitted dose curve; in most records, active means well fitted curve in the direction sought with a large enough effect; inconclusive means small, poorly fitted or top-dose-only effect, or another doubt; inactive means no such curve, though single readings can be large or run the other way.
On the % scale 0 is the no-effect control and ±100 the full control effect.

A short description of the assay: qHTS Assay for Identifying Gametocytocidal Compounds (AID 743244).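 Further: actives lower the fluorescent signal which means gametocytes are killed.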 The following applies: P. falciparum 3D7 stage III-V gametocytes, alamarBlue, 72 h; max response: hits give low values. In outline: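 Stage III-V P. falciparum 3D7 gametocytes, 20,000 per well, were exposed to compounds for 72 h at 37C, 5% CO2. AlamarBlue was then added for 24 h and viability was read as fluorescence at Ex 525/Em 598 nm.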
In the case of `NC(=O)OCC(O)COc1ccc(Cl)cc1` (stereo not drawn), the max response was 9.36% (inactive). In the case of `NC(N)=NCC1COc2ccccc2O1` (stereo not drawn) it was -11.6% (inactive); in that of `O=C(O)C1=C(CSc2nnnn2CS(=O)(=O)O)CS[C@@H]2[C@H](NC(=O)[C@H](O)c3ccccc3)C(=O)N12`, -5.8% (inactive).

The record behind these values is PubChem BioAssay (NCATS).
